Screens (PubChem BioAssay)
A selection: hits, their analogues and other compounds. The true share with any hit is near 2.9%.
TRPML1 blocker = qHTS for Inhibitors of the Human Mucolipin Transient Receptor Potential 1 (TRPML1) | Mucolipin-1 (Homo sapiens), Q9GZU1 | activity change, negative = inhibition, % (concentration not given with the values) | TRPML1-inducible cells, Ca2+ dye fluorescence, FDSS; stronger effect = lower value; inhibition of EC80 agonist-evoked calcium signal | AID 624415, 2012 | hit rate 0.02% among 390,000; in the data active = activity change below about -50%; inconclusive = between about -30% and that limit;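 also: stimulus is agonist 54-4 at its EC80 concentration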
Target sequence (Q9GZU1 whole entry, looked up): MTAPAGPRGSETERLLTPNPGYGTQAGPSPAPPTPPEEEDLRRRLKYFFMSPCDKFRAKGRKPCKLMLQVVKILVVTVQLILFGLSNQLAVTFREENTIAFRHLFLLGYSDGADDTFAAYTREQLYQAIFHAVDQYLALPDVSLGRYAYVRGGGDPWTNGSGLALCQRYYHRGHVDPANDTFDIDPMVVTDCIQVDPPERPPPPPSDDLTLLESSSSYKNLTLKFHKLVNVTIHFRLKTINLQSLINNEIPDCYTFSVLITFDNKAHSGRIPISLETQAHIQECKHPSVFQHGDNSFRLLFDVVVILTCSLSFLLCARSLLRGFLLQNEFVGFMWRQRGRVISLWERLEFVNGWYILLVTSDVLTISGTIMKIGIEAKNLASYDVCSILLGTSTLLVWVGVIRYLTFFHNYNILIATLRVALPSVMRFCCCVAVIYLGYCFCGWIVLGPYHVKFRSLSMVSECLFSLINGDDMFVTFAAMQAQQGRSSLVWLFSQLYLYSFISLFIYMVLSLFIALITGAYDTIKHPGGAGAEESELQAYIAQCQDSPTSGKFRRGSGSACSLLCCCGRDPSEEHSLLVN
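Calcium fluorescence in TRPML1-DL cells induced overnight with Tet: a 110 s read after compound pin addition, then a 110 s antagonist read after challenge with 54-4 at 4 uM final (EC80).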
DRD3 agonist = qHTS of D3 Dopamine Receptor Agonist: qHTS | D3R DiscoveRx beta-arrestin cells, luminescence, 90 min | max activation, % | hit rate 0.58% among 410,000 | AID 652048, 2013; in the data active = max activation above about 30%
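Agonist-mode cell screen: cells plated at 1500/well and incubated overnight at 37 °C, then exposed to library compounds for 90 min at 37 °C. Detection reagent was added for 30–60 min at room temperature, and luminescence was read.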
D3 antag = qHTS of D3 Dopamine Receptor Antagonist: qHTS; hit rate 2.5% among 360,000; D3R cells, DiscoveRx beta-arrestin luminescence, antagonist mode; stronger effect = lower value; max response, negative = inhibition, %; D(3) dopamine receptor (Homo sapiens), P35462; in the data active = max response below about -50%; inconclusive = no clear call, values can overlap the other calls
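Cells expressing the human receptor were seeded at 1500 cells/well, incubated overnight at 37 degrees C in 5% CO2, then exposed to library compounds with dopamine controls for 90 minutes at 37 degrees C before luminescent detection.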
TRPML1 ag = qHTS for Agonists of the Human Mucolipin Transient Receptor Potential 1 (TRPML1); Mucolipin-1 (Homo sapiens), Q9GZU1; TRPML1-expressing cells, Ca2+ dye fluorescence, FDSS; activation, % (test concentration not listed); hit rate 0.12% among 410,000; AID 624414, 2012; in the data active = activation above about 50%; inconclusive = mostly about 30% to 49%
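Kinetic FDSS Ca2+ read in Tet-induced TRPML1-DL cells (ABD Ca8 dye plus quencher, 45-90 min RT loading): baseline, then compound, then 110 s agonist window; EC80 agonist 54-4 at 4uM final added afterwards for a 110 s antagonist window.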
Each line names hits and unclear results; the compound was inactive in the other large screens.

Cc1ccc2nc(/C(C#N)=C\c3ccc(N4CCCCC4)c([N+](=O)[O-])c3)[nH]c2c1	D3 antag -70
O=C(OCc1ccccc1)c1ccc(NCc2cc(O)ccc2O)cc1	D3 antag -67.7
CCC(C)NCCOCCSc1ccc(Cl)cc1 (configuration not stated)	D3 antag -78.3
O=C(C[N+]1(CCc2ccccc2)CCOCC1)c1cccc([N+](=O)[O-])c1	none (no result: TRPML1 blocker, DRD3 agonist, D3 antag)
COc1ccc(C(=O)C2CCCN(Cc3c(F)ccc(F)c3F)C2)c(OC)c1 (configuration not stated)	none
CC(C)c1ccc(CC(C)C2C3=C(CCCC3=O)OC3=C2C(=O)CCC3)cc1 (configuration not stated)	none
CCc1ccccc1Oc1nc(NCc2ccccc2)nc2ccsc12	D3 antag -52 (no result: TRPML1 blocker)
O=C(NC(c1ccccc1)c1ccsc1)C1CCN(Cc2ccccc2)CC1 (configuration not stated)	D3 antag inconclusive (no result: TRPML1 blocker)
O=[N+]([O-])c1cccc(CN2CCC(Cc3ccccc3)CC2)c1	none
COc1cc(C(=O)NC(CCSC)C(=O)Nc2ccc(N3CCOCC3)cc2)cc(OC)c1OC (configuration not stated)	D3 antag -73
COc1cc(C)c(S(=O)(=O)N2CCOCC2)cc1C(C)C	D3 antag -88
CNc1ccc(/C=C/c2ccccc2)cc1	none (no result: TRPML1 blocker, DRD3 agonist, D3 antag)
Cn1nnc(NC(=S)NC(=O)c2ccco2)n1	D3 antag -72
CCC1CCCCN1Cc1nc2c(c(=O)n(C)c(=O)n2C)n1Cc1c(F)cccc1Cl (configuration not stated)	none (no result: TRPML1 blocker, DRD3 agonist, D3 antag)
Cc1ccc2occ(CC(=O)Nc3ccc(Cl)c(C(F)(F)F)c3)c2c1	none (no result: D3 antag)
Cc1cccc(N(C)S(=O)(=O)c2nnc(NC(=O)C(C)Oc3ccccc3)s2)c1 (configuration not stated)	none (no result: D3 antag)
O=C(Nc1nc(N2C(=O)c3ccccc3C2=O)n(-c2ccccc2)n1)c1ccccc1	none
O=C(COC(=O)c1ccc2c(c1[N+](=O)[O-])C(=O)c1ccccc1C2=O)NC1CC1	D3 antag -64
CCOc1cc(C(=O)Nc2cccc3ncccc23)cc(OCC)c1OCC	DRD3 agonist 35.4
COc1ccc(OC)c(S(=O)(=O)NCCc2sc(-c3cccnc3)nc2C)c1	none (no result: D3 antag)
Cc1ccc(CCNC(=O)c2sc3ncccc3c2-n2c(C)ccc2C)cc1	none (no result: D3 antag)
C[n+]1ccnc2cc(Cl)ccc21	none (no result: TRPML1 blocker, DRD3 agonist, D3 antag)
Cc1nn(C(C)C(=O)c2cccc(Cl)c2)c(C)c1[N+](=O)[O-] (configuration not stated)	none
CCOC(=O)c1c(NC(=O)COC(=O)Cn2cnc3ccccc32)sc2c1CCC(C)C2 (configuration not stated)	none
Cc1ccc(Nc2c(-c3ccc(C)s3)nc3cccc(C)n23)cc1	none (no result: TRPML1 blocker, DRD3 agonist, D3 antag)
C#CCCOC(=O)N1C2=NC(C(=O)OC)=C(C(=O)OC)[C@@H]3N(C)c4ccccc4[C@]23C[C@H]1CO	TRPML1 blocker inconclusive
C=C(NC(=O)C(=C)NC(=O)c1csc(C2=N[C@@H]3c4csc(n4)[C@H]4NC(=O)c5csc(n5)[C@H]([C@](C)(O)[C@@H](C)O)NC(=O)[C@H]5CSC(=N5)C(=CC)NC(=O)C([C@@H](C)O)NC(=O)c5csc(n5)[C@]3(CC2)NC(=O)[C@H](C)NC(=O)C(=C)NC(=O)[C@H](C)NC(=O)C([C@@H](C)CC)NC2C=Cc3c([C@H](C)O)cc(nc3C2O)C(=O)O[C@@H]4C)n1)C(N)=O (some centres not stated)	none (no result: TRPML1 blocker, D3 antag, TRPML1 ag)
C=C1C(=O)C23CCC4C(C)(C(=O)OC)CCCC4(C)C2CCC1(O)C3 (configuration not stated)	D3 antag -106
CCC(C(=O)NCc1ccccc1)n1nc(C)c2sc3ccccc3c2c1=O (configuration not stated)	none (no result: D3 antag)
Cn1c(CCN2CCCCC2)nc2cc(NS(=O)(=O)c3ccc(F)cc3)ccc21	D3 antag -65.9
CCCCn1c(SCC(=O)N2CCN(c3ccccc3)CC2)nc2ccsc2c1=O	DRD3 agonist 35.4
COc1ccc(C2/C(=C(/O)c3ccccc3)C(=O)C(=O)N2CCN2CCOCC2)c(OC)c1 (configuration not stated)	D3 antag -57
Cc1c(C)n(C)c2ccc(C(=O)NCCCN3CCN(c4ccc(F)cc4)CC3)cc12	D3 antag -56
Cc1ccc(C)c(CN2C(=O)C3(c4ccccc42)N(c2ccc(Cl)cc2)C(=O)CS3(=O)=O)c1 (configuration not stated)	none (no result: D3 antag)
CC(=O)Nc1nc(N2C(=O)c3ccccc3C2=O)n(-c2ccccc2)n1	D3 antag -63
O=C(COc1ccc(Cl)cc1Cl)NC(=O)N1CCOCC1	D3 antag -58
C=C[C@@]1(C)C[C@H](OC(=O)CSC(C)(C)CNC(=O)[C@@H](N)C(C)C)[C@@]2(C)C(C)CC[C@@]3(CCC(=O)[C@@H]32)[C@H](C)[C@H]1O (some centres not stated)	none (no result: TRPML1 blocker, DRD3 agonist, D3 antag)
Cc1cc(C(=O)N/N=C/c2cc([N+](=O)[O-])ccc2O)c2ccccc2n1	D3 antag -65
COc1ccc(OC)c(C(C)NC(=O)c2ccc(Br)cc2)c1 (configuration not stated)	none
O=[N+]([O-])c1cccc(CN2CCN(c3cccc4[nH]ccc34)CC2)c1	D3 antag -97 (no result: TRPML1 blocker, TRPML1 ag)
Nc1nc(Nc2cccc(F)c2)nc(N2CCOCC2)c1[N+](=O)[O-]	none
C1=Cc2ccccc2/C1=C/c1ccc2c(c1)OCO2	none (no result: TRPML1 blocker, DRD3 agonist, D3 antag)
CCOC(=O)CSc1nsc(SCC(=O)OCC)c1C#N	none
CCOc1ccc(CCN2C(=S)N([C@@H](Cc3ccc(O)cc3)CN3CCC[C@@H]3CN3C(=S)NC[C@@H]3CC(C)C)C[C@@H]2Cc2ccc(O)cc2)cc1	D3 antag -80
O=C(CSCc1ccc(F)cc1)N1CCN(c2ccc(Cl)cc2)CC1	DRD3 agonist 80 (no result: D3 antag)
C[N+]1(CC(=O)c2ccccc2)CCc2ccccc2C1 (configuration not stated)	none (no result: TRPML1 blocker, DRD3 agonist, D3 antag)
CCSc1nnc2n(-c3cccc(C)c3)c(=O)c3c4c(sc3n12)CCCC4	DRD3 agonist 37 (no result: D3 antag)
CCN(CCO)Cc1cn[nH]c1-c1ccc(C)c(C)c1	D3 antag -66
Cc1ccc(NC(=O)c2nnn(CC(=O)Nc3ccc(C)c(Cl)c3)c2N)c(C)c1	none (no result: D3 antag)
COc1ccc(CCNc2ncnc3c2c(-c2ccccc2)cn3-c2cccc(Cl)c2)cc1OC	TRPML1 ag 74 (no result: D3 antag)
CC1CC(C)(C)Nc2ccc(N=O)cc21 (configuration not stated)	D3 antag -84.1
O=C(Nc1cccc(N=Cc2cc(Cl)cc(Br)c2O)c1)c1ccco1	D3 antag -75
CS(=O)(=O)c1ccc(C(=O)OCC(=O)NC23CC4CC(CC(C4)C2)C3)cc1[N+](=O)[O-]	D3 antag -58
O=C(NCCN1CCCCC1)Nc1ccccc1	none
CCOC(=O)c1c(CC(C)C)csc1NC(=O)COC(=O)C1=NNC(=O)CC1	none
NC(=O)CC(NC(=O)Cc1cccc2ccccc12)c1ccc(NC2CCCC2)c([N+](=O)[O-])c1 (configuration not stated)	none
COc1ccc(C(=O)Nc2nc(N3C(=O)c4ccccc4C3=O)n(-c3ccccc3)n2)cc1	D3 antag -91
